Source: PubChem
CYP2C19 activ = cytochrome P450 2C19 (human) activation; P33261; recombinant CYP2C19, luciferin-H EGE luminescence; active compounds read high; 0 = fully inhibited enzyme, 1 = untreated enzyme; activation factor at 5 µM; 96,000 tested, under 10 active;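 active means activation factor of at least 2 at 5 µM in the primary screen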;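 further: 0 = wells with 2.5 mM tranylcypromine and 1 = vehicle-only wells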
CD11b adhes inh = blocks human CD11b/CD18 adhesion to fibrinogen | P05107+P11215 | K562 CD11b/CD18 adhesion to fibrinogen, ATPlite luminescence; Mn2+ added to activate the integrin | inhibition, % at 10 µM | 0.54% of 93,000 active | AID 1497;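 active means primary inhibition of 50% or more at 10 µM, then 40% or more on retest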
CYP2C9 act = activators of human CYP2C9 | P11712 | recombinant CYP2C9, luciferin-H conversion, luminescence; active compounds read high; factor 1 = untreated enzyme, 0 = blocked | activation factor at 5 µM | 1.4% of 96,000 active | AID 1024;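 active means activation factor of 2 or more for CYP2C9 at a 5 µM dose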;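 further: 0 = sulfaphenazole-blocked wells and 1 = vehicle-only wells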
Mac1 fbg enh = CD11b/CD18-fibrinogen binding enhancement; P05107+P11215; K562 CD11b/CD18 adhesion to fibrinogen, ATPlite luminescence; activation, % at 10 µM; 0.07% of 93,000 active; AID 1499;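 active means 10 µM primary screen giving 50% or more activity, confirmed by 40% or more on retest at that dose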
CYP2C9 inh = inhibitors of human CYP2C9. AID 777. 20% of 96,000 active. CYP2C9 Supersomes, luciferin-H conversion, luminescence. P11712. inhibition, % at 5 µM;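 active means blocking of liver enzyme CYP2C9 beyond about 50% at 5 µM, limit read from the data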
CYP2C19 inhib = blocks human cytochrome P450 2C19. P33261. CYP2C19 Supersomes, luciferin-H EGE luminescence, 30 min. inhibition, % at 5 µM. 21% of 96,000 active. AID 778;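 active means CYP2C19 inhibition above a set limit at 5 µM in the primary screen, cut at about 50% in these data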;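 further: plate controls were negative control wells for no effect and 2.5 mM tranylcypromine positive control for full effect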
Starred values were filed as active, the others as inactive; nt = not tested or not shown. The list is not random: actives were taken first. Their share in the collection is about 28%.

SMILES	CYP2C19 activ	CD11b adhes inh	CYP2C9 act	Mac1 fbg enh	CYP2C9 inh	CYP2C19 inhib
c1ccc2c(c1)CCN(CCCNc1nc3ccccc3n3cnnc13)C2	1	-22	1.1	0	-8	0
CCOC(=O)N1CCC(NC(=O)C2CCCN(C(=O)N3CCOc4ccccc43)C2)CC1 (stereo not drawn)	0.8	0	0.2	1	80*	16
CN1CCN(S(=O)(=O)c2ccc3c(c2)OCCO3)CC1	0.5	-4	1.2	2	-22	46
O=C(CC(Nc1ccc(F)cc1)c1ccccc1)c1ccccc1 (stereo not drawn)	nt	17	nt	1	nt	nt
CC1CCN(C(=O)CN(C2CCCCC2)S(C)(=O)=O)CC1	0.9	-25	1.1	1	-8	7
CCOC(=O)c1c(NC(=O)Cc2cccs2)sc(C(=O)NC2CCCC2)c1C	0.9	-9	0.7	-3	29	9
COc1ccccc1CNC(=O)CCSCc1cccc(Cl)c1	nt	10	nt	7	nt	nt
Fc1ccc(NC(=S)NCCc2ccccc2)c(F)c1F	0.2	nt	0.6	nt	45	83*
Clc1c(CSc2nc3ccccc3o2)nc2ccccn12	0	7	1	0	-1	98*
O=C(CN1CCN(Cc2ccccc2Cl)C1=O)N1CCCCCC1	0.4	-1	1.5	-4	-47	59*
O=c1c(CN2CCN(Cc3ccccc3)CC2)coc2ccc(Cl)cc12	0.6	-5	2.8*	0	-182	44
O=C1Cc2ccccc2C(=O)N1Cc1ccccc1	0.2	-37	0.7	-2	26	85*
CCOc1cc(S(=O)(=O)N2CCN(c3ccc(F)cc3)CC2)c(OCC)cc1-n1cnnn1	1	-4	0.8	-3	18	-4
CC1CCN(CCNC(=O)CN(C)S(=O)(=O)c2cccc3nsnc23)CC1	1.1	12	1	-4	-5	-12
CC(=O)Nc1ccc(NC(=O)CSC2=NCCS2)cc1	0.4	-17	0.2	-4	81*	55*
CCCN1C/C(=C/c2cccc([N+](=O)[O-])c2)C(=O)/C(=C/c2cccc([N+](=O)[O-])c2)C1	0.4	0	0.6	16	44	61*
Cc1cccc(Oc2nc(-c3cccc([N+](=O)[O-])c3)nc3ccccc23)c1C	1	0	0.9	2	11	-2
CCSc1nc2c(c(=O)[nH]1)C(C(C)C)C(C#N)=C(N)O2 (stereo not drawn)	1.2	-7	0.9	-2	12	-24
CCOc1ccc(C(=O)Nc2ccc3c(c2)OCCO3)cc1OC	0.3	-2	0.9	0	7	69*
Cc1ccc(S(=O)(=O)CC(=O)c2ccc(C(C)(C)C)cc2)cc1	0.6	5	0.9	-4	13	41
COc1cc(-c2nc(-c3ccccn3)no2)cc(OC)c1OC	1	-20	1.1	-2	-8	-1
Cc1nnc(NC(=O)C2C3C=CC(O3)C2C(=O)O)s1 (stereo not drawn)	0.9	3	0.9	-4	6	11
CCC(c1nnc(SCC(=O)Nc2nnc(-c3ccccc3)o2)n1Cc1ccccc1)N(C)C (stereo not drawn)	1	nt	1.1	nt	-5	-3
O=C(NNC(=O)c1ccc(SCC2CCCO2)c([N+](=O)[O-])c1)c1ccc(Cl)c([N+](=O)[O-])c1 (stereo not drawn)	0.9	1	0.3	13	74*	12
CCOc1ccccc1CN(CCc1ccc2c(c1)OCO2)Cc1ccccn1	0	-5	0.4	19	58*	98*
Cc1ccc2c(c1)C(c1ccccc1)N(C(=O)C(C)C)CC(=O)N2 (stereo not drawn)	0.9	-56	0.7	2	34	6
CC(C)NC(=O)C1CCN(C(=O)N(C)C)CC1	1.1	-17	1	-1	-4	-10
Cc1ccc2nc(NC(=O)CSc3ncnc4c3oc3ccccc34)sc2c1	0.8	23	0.7	71	27	22
O=C(O)CC(c1ccccc1)c1ccccc1	1.1	16	0.5	0	52*	-5
